Measurements taken from the supplement of paper PMC10849652.
The full data set covers some 7,900 targets. This sample favours those with a hit. About 0.6% of all pairs of compound and target were hits.

Tests used:
Test in all cases: log2 fold change, soluble protein after heating vs DMSO (PISA); higher = thermal stabilisation; K562 cells, 10 uM, 30 min; active = over 0.2 and 3.5 SD of the protein, either way, in both replicates (recomputed)
[1] = compound: CC[C@@H]1C(=O)N(C)c2cnc(Nc3ccc(C(=O)NC4CCN(C)CC4)cc3OC)nc2N1C1CCCC1
In short: (§1)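 Values are thermal stability changes relative to control samples and are taken from duplicates. They are stated as log2 fold changes. Before quantification by TMTpro 16plex LC-MS/MS with equalised channel sums, K562 cells at 2×10^6 cells/mL were treated with 10 μM compound for 30 min, heated in aliquots for 3 min across 48°C-58°C, pooled, extracted in PBS with 0.5% NP-40 at 4°C, and centrifuged at 21,000xg for 90 min to give the soluble supernatant.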

volasertib = compound: CC[C@@H]1C(=O)N(C)c2cnc(Nc3ccc(C(=O)N[C@H]4CC[C@H](N5CCN(CC6CC6)CC5)CC4)cc3OC)nc2N1C(C)C [volasertib]
In short: as §1

[2] = compound: CC[C@H](C)N1C=C(C2=C(C=C(C=C21)C3=CN=C(C=C3)N4CCNCC4)C(=O)NCC5=C(C=C(NC5=O)C)C)C
In short: as §1

epoxomicin = compound: CC[C@H](C)[C@@H](C(=O)N[C@@H]([C@@H](C)O)C(=O)N[C@@H](CC(C)C)C(=O)[C@]1(CO1)C)NC(=O)[C@H]([C@@H](C)CC)N(C)C(=O)C [epoxomicin]
In short: as §1

[3] = compound: CCn1c(C(=O)N(C2CC2)C2CC2)cc2c3c(ncn3C)c(Nc3cc(C)n(C)n3)nc21
In short: as §1

[4] = compound: CCn1cc(-c2ccnc3[nH]c(-c4cccc(CN(C)C)c4)cc23)c(-c2ccc(NC(=O)N(C)C)cc2)n1
In short: as §1

[5] = compound: CN(C)CC(=O)Nc1ccc2[nH]c(=O)c3ccccc3c2c1
In short: as §1

rosiglitazone = compound: CN(CCOC1=CC=C(C=C1)C[C@H]2C(=O)NC(=O)S2)C3=CC=CC=N3 (racemic) [rosiglitazone]
In short: as §1

[6] = compound: CN1C2=C(C3=C1C(=O)N(N=C3)CC4=CC(=CC=C4)N)SC(=C2)S(=O)C
In short: as §1

[7] = compound: CN1CCC(CNc2ccc3ncc(-c4cccc(OC(F)(F)F)c4)n3n2)CC1
In short: as §1

Measured: log2 fold change

EVC2 (UniProt Q86UK5)
inactive: [1] -0.133 | volasertib -0.003 | [2] 0.078 | epoxomicin 0.097 | [3] -0.038 | [4] -0.037 | [5] -0.087 | rosiglitazone 0.128 | [6] 0.034 | [7] -0.293

DBR1 (UniProt Q9UK59)
inactive: [1] 0.037 | volasertib 0 | [2] 0.008 | epoxomicin -0.018 | [3] -0.017 | [4] 0.015 | [5] -0.019 | rosiglitazone -0.002 | [6] -0.034 | [7] 0.015

EIF2S3 (UniProt P41091)
Chain of UniProt P41091 (P41091 whole entry, looked up): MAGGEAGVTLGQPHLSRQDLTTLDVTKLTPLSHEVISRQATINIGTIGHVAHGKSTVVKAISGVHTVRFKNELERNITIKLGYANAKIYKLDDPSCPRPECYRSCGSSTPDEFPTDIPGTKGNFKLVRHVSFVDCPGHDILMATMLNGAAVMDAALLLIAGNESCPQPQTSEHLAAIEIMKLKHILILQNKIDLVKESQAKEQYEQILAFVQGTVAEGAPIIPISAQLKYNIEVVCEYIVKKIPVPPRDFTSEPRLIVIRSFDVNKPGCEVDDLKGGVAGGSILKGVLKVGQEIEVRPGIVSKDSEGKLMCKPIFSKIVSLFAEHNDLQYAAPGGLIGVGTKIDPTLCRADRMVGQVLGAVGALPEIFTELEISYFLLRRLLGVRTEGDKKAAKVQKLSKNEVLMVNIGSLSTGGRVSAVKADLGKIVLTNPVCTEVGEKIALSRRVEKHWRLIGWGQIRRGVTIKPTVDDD
inactive: [1] 0.076 | volasertib 0.073 | [2] 0.026 | epoxomicin -0.144 | [3] 0.009 | [4] 0.055 | [5] -0.034 | rosiglitazone -0.02 | [6] 0.068 | [7] 0.049

EIF3J (UniProt O75822)
Chain of UniProt O75822 (O75822 whole entry, looked up): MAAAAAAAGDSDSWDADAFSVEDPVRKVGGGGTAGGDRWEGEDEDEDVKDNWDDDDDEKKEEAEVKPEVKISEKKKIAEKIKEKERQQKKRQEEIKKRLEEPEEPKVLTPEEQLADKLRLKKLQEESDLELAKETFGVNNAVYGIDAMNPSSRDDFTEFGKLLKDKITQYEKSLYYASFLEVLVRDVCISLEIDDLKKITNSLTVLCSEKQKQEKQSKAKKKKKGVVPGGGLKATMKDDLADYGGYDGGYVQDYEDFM
inactive: [1] -0.061 | volasertib 0.005 | [2] 0.011 | epoxomicin 0.055 | [3] 0 | [4] 0.001 | [5] -0.008 | rosiglitazone 0.019 | [6] -0.061 | [7] 0.226

DHX16 (UniProt O60231)
inactive: [1] -0.032 | volasertib -0.158 | [2] 0.032 | epoxomicin 0.051 | [3] -0.05 | [4] -0.054 | [5] -0.025 | rosiglitazone 0.031 | [6] -0.033 | [7] -0.012

DNAJC1 (UniProt Q96KC8)
inactive: [1] -0.097 | volasertib -0.185 | [2] 0.024 | epoxomicin 0.037 | [3] 0.008 | [4] 0.014 | [5] 0.002 | rosiglitazone 0.014 | [6] -0.01 | [7] -0.144

FAM177A1 isoform 2 (UniProt Q8N128)
active: [7] -0.259
inactive: [1] -0.039 | volasertib -0.108 | [2] 0.006 | epoxomicin 0.045 | [3] -0.001 | [4] 0.045 | [5] -0.012 | rosiglitazone 0.012 | [6] -0.023

CTU1 (UniProt Q7Z7A3)
active: [7] -0.233
inactive: [1] -0.052 | volasertib -0.117 | [2] 0.026 | epoxomicin 0.045 | [3] -0.017 | [4] -0.057 | [5] 0.065 | rosiglitazone 0.055 | [6] -0.098

FAAP100 (UniProt Q0VG06)
inactive: [1] -0.01 | volasertib 0.149 | [2] -0.02 | epoxomicin 0.139 | [3] -0.05 | [4] -0.093 | [5] 0.061 | rosiglitazone 0.006 | [6] -0.02 | [7] 0.124

EXOC6 (UniProt Q8TAG9)
inactive: [1] -0.224 | [2] 0.102 | epoxomicin -0.06 | [3] -0.051 | [4] 0.014 | [5] 0.033 | rosiglitazone 0.009 | [6] 0.06 | [7] -0.23
active: volasertib -0.443

DDB1 (UniProt Q16531)
Chain of UniProt Q16531 (Q16531 whole entry, looked up): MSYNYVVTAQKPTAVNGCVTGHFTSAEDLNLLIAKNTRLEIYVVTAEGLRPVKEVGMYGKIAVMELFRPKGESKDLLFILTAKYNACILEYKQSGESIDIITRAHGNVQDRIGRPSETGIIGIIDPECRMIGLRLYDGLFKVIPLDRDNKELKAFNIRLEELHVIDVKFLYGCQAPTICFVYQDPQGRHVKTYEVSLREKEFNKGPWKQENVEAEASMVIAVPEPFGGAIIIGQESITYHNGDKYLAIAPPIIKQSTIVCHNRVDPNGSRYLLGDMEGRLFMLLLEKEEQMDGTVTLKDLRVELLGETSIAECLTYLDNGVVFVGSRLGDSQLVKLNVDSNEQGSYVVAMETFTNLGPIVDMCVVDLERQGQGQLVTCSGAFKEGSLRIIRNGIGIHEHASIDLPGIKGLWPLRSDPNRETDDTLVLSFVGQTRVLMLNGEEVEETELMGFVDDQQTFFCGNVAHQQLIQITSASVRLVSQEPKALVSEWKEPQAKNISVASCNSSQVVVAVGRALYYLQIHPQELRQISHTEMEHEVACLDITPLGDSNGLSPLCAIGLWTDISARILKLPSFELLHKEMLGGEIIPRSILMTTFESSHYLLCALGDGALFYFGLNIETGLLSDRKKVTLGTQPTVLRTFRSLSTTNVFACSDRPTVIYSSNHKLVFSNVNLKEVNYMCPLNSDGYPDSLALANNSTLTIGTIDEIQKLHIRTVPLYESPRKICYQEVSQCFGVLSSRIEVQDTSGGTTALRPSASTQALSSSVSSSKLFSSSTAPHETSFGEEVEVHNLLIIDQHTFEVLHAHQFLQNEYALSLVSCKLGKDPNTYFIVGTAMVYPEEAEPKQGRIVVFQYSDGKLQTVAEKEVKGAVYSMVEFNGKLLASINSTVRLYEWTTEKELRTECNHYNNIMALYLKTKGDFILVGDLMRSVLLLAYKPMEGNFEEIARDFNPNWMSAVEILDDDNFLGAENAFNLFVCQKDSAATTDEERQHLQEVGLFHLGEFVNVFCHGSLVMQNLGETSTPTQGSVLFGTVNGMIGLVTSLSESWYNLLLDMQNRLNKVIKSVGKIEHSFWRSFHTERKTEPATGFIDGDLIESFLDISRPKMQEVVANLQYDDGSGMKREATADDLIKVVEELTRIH
inactive: [1] 0.045 | volasertib 0.036 | [2] -0.032 | epoxomicin -0.024 | [3] 0.021 | [4] 0.009 | [5] -0.005 | rosiglitazone -0.01 | [6] -0.028 | [7] 0

EMD (UniProt P50402)
active: volasertib -0.273
inactive: [1] -0.127 | [2] 0 | epoxomicin -0.065 | [3] -0.004 | [4] 0 | [5] -0.018 | rosiglitazone -0.054 | [6] 0.003 | [7] -0.078

EXTL2 (UniProt Q9UBQ6)
inactive: [1] 0.057 | volasertib -0.052 | [2] 0.041 | epoxomicin -0.035 | [3] -0.04 | [4] -0.046 | [5] 0.06 | rosiglitazone -0.024 | [6] -0.001 | [7] -0.157

EIF4E isoform 2 (UniProt P06730)
Chain of UniProt P06730 (P06730 whole entry, looked up): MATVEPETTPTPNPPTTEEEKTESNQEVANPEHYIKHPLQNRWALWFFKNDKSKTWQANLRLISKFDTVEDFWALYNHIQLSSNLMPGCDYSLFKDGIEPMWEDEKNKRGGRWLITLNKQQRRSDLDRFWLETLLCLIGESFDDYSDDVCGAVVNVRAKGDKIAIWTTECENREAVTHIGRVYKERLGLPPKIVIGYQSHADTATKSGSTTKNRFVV
inactive: [1] -0.012 | volasertib -0.044 | [2] 0.021 | epoxomicin 0.053 | [3] -0.01 | [4] -0.061 | [5] 0.036 | rosiglitazone -0.017 | [6] -0.146 | [7] 0.199

DDX39A (UniProt O00148)
Chain of UniProt O00148 (O00148 whole entry, looked up): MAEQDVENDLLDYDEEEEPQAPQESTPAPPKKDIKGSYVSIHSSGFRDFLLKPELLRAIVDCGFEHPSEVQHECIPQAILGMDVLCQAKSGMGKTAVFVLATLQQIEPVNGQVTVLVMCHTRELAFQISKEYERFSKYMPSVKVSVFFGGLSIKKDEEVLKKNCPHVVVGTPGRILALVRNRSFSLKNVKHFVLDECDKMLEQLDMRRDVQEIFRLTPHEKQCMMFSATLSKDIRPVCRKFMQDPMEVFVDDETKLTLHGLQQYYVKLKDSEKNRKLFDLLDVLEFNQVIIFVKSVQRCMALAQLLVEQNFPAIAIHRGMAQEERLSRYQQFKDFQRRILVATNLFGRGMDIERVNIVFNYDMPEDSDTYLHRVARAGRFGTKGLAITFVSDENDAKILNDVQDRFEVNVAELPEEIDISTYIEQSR
inactive: [1] 0.037 | volasertib -0.104 | [2] 0.034 | epoxomicin -0.096 | [3] -0.037 | [4] -0.123 | [5] -0.002 | rosiglitazone 0.018 | [6] 0.038 | [7] -0.016

FAM3A (UniProt P98173)
Chain of UniProt P98173 (P98173 whole entry, looked up): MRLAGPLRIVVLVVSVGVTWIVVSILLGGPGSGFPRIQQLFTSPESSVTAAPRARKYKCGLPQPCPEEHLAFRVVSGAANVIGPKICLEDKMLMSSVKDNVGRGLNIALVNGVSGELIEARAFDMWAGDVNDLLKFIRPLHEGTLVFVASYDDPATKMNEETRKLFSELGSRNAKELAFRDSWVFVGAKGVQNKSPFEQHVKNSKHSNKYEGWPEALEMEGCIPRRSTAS
inactive: [1] 0.024 | volasertib -0.11 | [2] -0.02 | epoxomicin 0.029 | [3] 0.085 | [4] 0.066 | [5] 0.019 | rosiglitazone 0.101 | [6] -0.023 | [7] -0.128

EHD2 (UniProt Q9NZN4)
Chain of UniProt Q9NZN4 (Q9NZN4 whole entry, looked up): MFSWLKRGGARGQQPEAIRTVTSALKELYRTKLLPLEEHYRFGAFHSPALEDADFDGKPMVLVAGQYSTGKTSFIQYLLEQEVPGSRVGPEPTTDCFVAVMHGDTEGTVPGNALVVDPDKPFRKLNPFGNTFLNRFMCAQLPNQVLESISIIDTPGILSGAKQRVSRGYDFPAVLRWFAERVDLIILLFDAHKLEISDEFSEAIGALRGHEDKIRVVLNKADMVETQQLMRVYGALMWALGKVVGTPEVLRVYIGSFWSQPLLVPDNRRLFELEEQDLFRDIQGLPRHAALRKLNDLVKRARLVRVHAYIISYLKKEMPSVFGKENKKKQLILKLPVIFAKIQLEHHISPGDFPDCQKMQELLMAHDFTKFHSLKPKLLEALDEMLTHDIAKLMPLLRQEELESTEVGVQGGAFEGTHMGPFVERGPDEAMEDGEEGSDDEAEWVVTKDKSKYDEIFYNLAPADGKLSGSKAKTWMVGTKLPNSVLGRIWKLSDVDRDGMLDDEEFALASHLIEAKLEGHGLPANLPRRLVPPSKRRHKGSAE
inactive: [1] -0.073 | [2] 0.027 | epoxomicin 0.023 | [3] -0.029 | [4] -0.085 | [5] 0.007 | rosiglitazone 0.039 | [6] -0.045 | [7] -0.002
active: volasertib -0.243

DMAC1 (UniProt Q96GE9)
inactive: [1] 0.269 | volasertib 0.016 | [2] -0.038 | epoxomicin -0.084 | [3] 0.057 | [4] -0.041 | [5] 0.001 | rosiglitazone -0.025 | [6] -0.007 | [7] 0.015

ELOVL5 isoform 2 (UniProt Q9NYP7)
inactive: [1] -0.227 | volasertib -0.164 | [2] 0.026 | epoxomicin -0.034 | [3] 0.049 | [4] -0.206 | [5] 0.021 | rosiglitazone 0.122 | [6] -0.044
active: [7] -0.691

DHRS7B (UniProt Q6IAN0)
inactive: [1] -0.079 | volasertib -0.147 | [2] -0.043 | epoxomicin -0.106 | [3] 0.004 | [4] 0.059 | [5] -0.002 | rosiglitazone 0.021 | [6] -0.122
active: [7] 0.538

EXOC7 (UniProt Q9UPT5)
inactive: [1] -0.156 | [2] 0.09 | epoxomicin 0.048 | [3] -0.091 | [4] 0.015 | [5] 0.006 | rosiglitazone 0.048 | [6] 0.033
active: volasertib -0.619 | [7] -0.317

EEF1B2 (UniProt P24534)
Chain of UniProt P24534 (P24534 whole entry, looked up): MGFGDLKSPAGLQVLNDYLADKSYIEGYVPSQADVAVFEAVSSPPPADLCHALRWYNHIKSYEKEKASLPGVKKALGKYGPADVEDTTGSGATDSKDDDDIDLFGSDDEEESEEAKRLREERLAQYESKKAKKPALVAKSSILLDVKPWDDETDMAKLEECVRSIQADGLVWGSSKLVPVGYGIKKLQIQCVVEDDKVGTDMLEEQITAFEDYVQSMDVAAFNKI
active: volasertib -0.343
inactive: [1] -0.171 | [2] 0.056 | epoxomicin -0.034 | [3] -0.015 | [4] 0.007 | [5] 0.016 | rosiglitazone 0.008 | [6] 0.03 | [7] -0.065

F5 (UniProt P12259)
inactive: [1] -0.06 | volasertib 0.105 | [2] -0.018 | epoxomicin -0.125 | [3] 0.163 | [4] -0.048 | [5] -0.09 | rosiglitazone -0.054 | [6] 0.141 | [7] -0.009

DHCR7 (UniProt Q9UBM7)
inactive: [1] 0.409 | [2] 0.054 | epoxomicin 0.154 | [3] -0.044 | [5] 0.085 | rosiglitazone 0.032 | [6] -0.055 | [7] 0.203
active: volasertib 1.68 | [4] 0.522

FAM160B1 (UniProt Q5W0V3)
inactive: [1] -0.007 | volasertib -0.043 | [2] 0.07 | epoxomicin 0 | [3] 0.027 | [4] -0.057 | [5] -0.052 | rosiglitazone 0.009 | [6] -0.056 | [7] -0.254

ERCC6 (UniProt Q03468)
Chain of UniProt Q03468 (Q03468 whole entry, looked up): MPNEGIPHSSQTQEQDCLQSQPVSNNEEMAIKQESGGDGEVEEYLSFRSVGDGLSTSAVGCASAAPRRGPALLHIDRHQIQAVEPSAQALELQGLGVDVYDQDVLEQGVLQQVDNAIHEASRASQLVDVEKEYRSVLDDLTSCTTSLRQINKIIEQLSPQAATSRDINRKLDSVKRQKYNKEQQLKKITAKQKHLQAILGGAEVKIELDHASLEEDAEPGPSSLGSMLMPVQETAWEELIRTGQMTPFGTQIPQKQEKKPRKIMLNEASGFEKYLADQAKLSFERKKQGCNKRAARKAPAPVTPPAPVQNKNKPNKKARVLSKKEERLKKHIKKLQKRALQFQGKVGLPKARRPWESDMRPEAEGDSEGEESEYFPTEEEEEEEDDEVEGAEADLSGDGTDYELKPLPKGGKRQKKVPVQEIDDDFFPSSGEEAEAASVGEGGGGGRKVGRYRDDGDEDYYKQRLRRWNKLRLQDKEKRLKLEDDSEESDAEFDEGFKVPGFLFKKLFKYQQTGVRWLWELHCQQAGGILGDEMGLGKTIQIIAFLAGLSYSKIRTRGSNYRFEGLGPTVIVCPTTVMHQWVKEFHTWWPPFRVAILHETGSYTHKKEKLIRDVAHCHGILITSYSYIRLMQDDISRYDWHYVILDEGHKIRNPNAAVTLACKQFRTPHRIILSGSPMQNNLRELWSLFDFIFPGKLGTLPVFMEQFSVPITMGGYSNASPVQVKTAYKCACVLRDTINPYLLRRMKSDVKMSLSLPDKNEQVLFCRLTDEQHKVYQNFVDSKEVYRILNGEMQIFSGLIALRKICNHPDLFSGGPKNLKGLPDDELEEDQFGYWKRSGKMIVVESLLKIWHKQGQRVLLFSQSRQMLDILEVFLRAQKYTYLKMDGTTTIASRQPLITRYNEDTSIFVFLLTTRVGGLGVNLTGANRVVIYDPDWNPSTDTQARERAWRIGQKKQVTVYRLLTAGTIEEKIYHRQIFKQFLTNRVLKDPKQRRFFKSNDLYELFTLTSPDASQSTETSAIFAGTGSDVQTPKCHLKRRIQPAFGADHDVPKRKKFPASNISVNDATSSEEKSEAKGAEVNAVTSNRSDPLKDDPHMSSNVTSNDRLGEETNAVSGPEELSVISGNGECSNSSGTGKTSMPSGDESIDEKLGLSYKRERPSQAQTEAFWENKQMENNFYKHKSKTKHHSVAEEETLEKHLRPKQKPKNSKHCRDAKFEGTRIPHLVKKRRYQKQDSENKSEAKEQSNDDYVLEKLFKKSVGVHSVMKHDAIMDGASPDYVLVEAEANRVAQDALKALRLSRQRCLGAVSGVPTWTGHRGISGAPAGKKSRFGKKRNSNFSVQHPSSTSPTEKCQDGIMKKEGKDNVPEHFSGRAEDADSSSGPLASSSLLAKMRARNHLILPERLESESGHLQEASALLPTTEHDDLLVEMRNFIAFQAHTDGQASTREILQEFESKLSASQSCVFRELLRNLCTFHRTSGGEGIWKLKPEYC
inactive: [1] 0.072 | volasertib -0.135 | [2] -0.06 | epoxomicin 0.015 | [3] 0.074 | [4] -0.091 | [5] 0.004 | rosiglitazone -0.221 | [6] -0.009 | [7] 0.08

DYNC1I2 isoform 5 (UniProt Q13409)
inactive: [1] 0.004 | volasertib 0.005 | [2] 0.004 | epoxomicin 0.026 | [3] 0.011 | [4] -0.003 | [5] 0.002 | rosiglitazone -0.024 | [6] -0.041 | [7] -0.035

DOHH (UniProt Q9BU89)
active: rosiglitazone 0.471
inactive: [1] -0.035 | volasertib -0.027 | [2] 0.031 | epoxomicin -0.197 | [3] 0.064 | [4] -0.1 | [5] 0.145 | [6] 0.025 | [7] 0.164

DNTTIP2 (UniProt Q5QJE6)
inactive: [1] 0.047 | volasertib -0.002 | [2] 0.031 | epoxomicin -0.144 | [3] 0.015 | [4] 0.09 | [5] -0.028 | rosiglitazone -0.088 | [6] 0.226 | [7] -0.028
